# In ChEMBL document CHEMBL3988442, “University of Dundee, Small-Polar-MMV Screening Library” (2021):
# Target: AMP-activated protein kinase, AMPK (Homo sapiens) (UniProt P54646+O43741+P54619+Q9UGJ0+Q9Y478+Q13131+Q9UGI9)
# Experiment: AMP-dependent Kinase enzyme assay. An in vitro enzyme assay that detects ADP turnover that is directly proportional to AMPK activity. This uses naive AMPK that is activated during the assay with MK-8722
# Type: functional
# Set-up: scale not given: direction of the effect not stated beside the values
# Conditions: 30 µM
row,Compound,Percent Effect
1,CC(C)[C@@H]1CN(C(=O)CCc2ccc(F)cc2)C[C@H]1C(=O)O,-1.24%
2,CN(C)c1ncccc1NC(=O)COCC1CC1,2.89%
3,Cc1cncnc1C1CCN(C(=O)C2(C)CCCCN2C)CC1 (stereo not given),17%
4,CC1CN(CC(=O)NCCc2ccccc2)CCN1c1nccs1 (stereo not given),25.7%
5,CCOCC(=O)N1CCC(C)(c2nccs2)CC1,6.62%
6,Cc1cc(NC(=O)C2CCN(c3ncccc3C#N)CC2)no1,4.93%
7,COc1ncc(NCc2ccc(Cl)c(Cl)c2)cc1C(N)=O,18.2%
8,O=C(C1CCOC1)N1CCN(CC2CC2)c2ccccc21 (stereo not given),5.43%
9,COc1cc(N2CCN(Cc3ccc(C)o3)C(CCO)C2)nc(N)n1 (stereo not given),0.197%
10,O=C(CN1CC(c2ccccc2)CC1=O)N1CCN(c2nccs2)CC1 (stereo not given),15.4%
11,Cc1noc(CCCNC(=O)C2CSCN2C(=O)C(C)(C)C)n1 (stereo not given),-6.28%
12,Cc1ccnc(NC(=O)c2ccc(F)c(S(=O)(=O)NC3CC3)c2)c1,-7.9%
13,CCc1nnc(C(C)N2CCC(NC(=O)C3CCCCC3)CC2)o1 (stereo not given),2.87%
14,CC(C)(C)c1ccc(C(=O)C2CCCN(C(=O)CNS(C)(=O)=O)C2)cc1 (stereo not given),0.896%
15,Cc1cc(CN(C)C(C(=O)O)c2cccc(C(F)(F)F)c2)on1 (stereo not given),3.9%
16,CCc1nc(C2CCCN2Cc2ncc(C)c(OC)c2C)no1 (stereo not given),0.391%
17,CC(=O)NC1CCCN(c2nc3ccccc3cc2CO)C1 (stereo not given),3.71%
18,Cc1cc(N2Cc3cnn(CCO)c3C2)nc(-c2ccccc2O)n1,28.4%
19,CCC(C(=O)NCc1nc(C)cc(C(F)(F)F)n1)n1cccn1 (stereo not given),4.67%
20,CC(=O)N1CCN(C(=O)NC(C)Cn2ccnc2)CC1 (stereo not given),-4.12%

row,Compound,Percent Effect
1,Cc1nsc(N2CCN(CC(=O)N(C3CC3)C(C)C3CC3)CC2)n1 (stereo not given),7.84%
2,CC(Cn1cncc1-c1cnn(Cc2ccccc2)c1)N1CCCCC1 (stereo not given),7.07%
3,Cc1nn(C)c(C)c1-c1ccc(=O)n(C(C)C(=O)NC2CCCCC2)n1 (stereo not given),12.6%
4,Cc1ccccc1[C@@H]1CN(CCCS(=O)(=O)N(C)C)C[C@H]1C(=O)O,-1.92%
5,COc1cccc2ccc(N3CCC(O)(c4ccc(C)cn4)CC3)nc12,11.8%
6,CSC1(CNC(=O)N(C)Cc2sccc2C)CCOCC1,-7.94%
7,CCc1oc(C(=O)N[C@@H]2c3ccccc3C[C@@H]2O)cc1C,-3%
8,CC1(c2ncc(CN3CCSCC3)cn2)CCCCO1 (stereo not given),-1.61%
9,Cc1c(C(=O)N2CCC3(CCCNC3=O)C2)sc2nc[nH]c(=O)c12 (stereo not given),13.6%
10,CN(Cc1ccccc1CNC(=O)C1CNC(=O)N1)C1CCCCC1 (stereo not given),-6.64%
11,O=C(NCc1nc[nH]n1)c1cc(COc2ccccc2F)[nH]n1,-3.43%
12,CC(NC(=O)N1CCCN(C)CC1)c1ccc(S(N)(=O)=O)cc1 (stereo not given),5.68%
13,CCCc1ccc(CN2CCC3(CCC(=O)N(CCCOC)C3)CC2)o1,4.14%
14,OC[C@@H]1CCCN1Cc1cn(C2CCN(C3CCCC3)CC2)nn1,-1.95%
15,c1ccc(CCCn2ccnc2-c2cn(C3CCNCC3)nn2)nc1,-13.8%
16,Cc1cc(CNS(=O)(=O)CCCC#N)ccc1N(C)C,-7.86%
17,Cc1ccccc1CCC1CCCN(C(=O)Cc2cc(=O)[nH]c(N)n2)C1 (stereo not given),-3.84%
18,CC1CCCCN1C(=O)COc1nc(C(C)(C)C)no1 (stereo not given),-0.675%
19,CSc1ccc(NC(=O)Cn2cc(NC(C)=O)cn2)cc1,-11.9%
20,CN1CCN(C(=O)CCn2ncc3ccccc32)CC(C(N)=O)C1 (stereo not given),7.38%
